Hits are enriched below; roughly 0.92% of the tested compounds scored in any of these assays.
RecA splice inh – inhibitors of M. tuberculosis RecA intein splicing. cell-free RecA intein splicing, fluorescence. 0.75% of 290,000 active. inhibition, % (concentration not given with the values). P9WHJ3; in the data active = inhibition above about 30%;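 also: 0% = vehicle wells and 100% = reference inhibitor control wells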
Mtb hypoxia rep – Mtb hypoxia fluorescent reporter inhibition; AID 1159583; M. tuberculosis hypoxia-regulated fluorescent reporter, fluorescence; fluorescence inhibition, % (concentration not given with the values); 0.1% of 300,000 active; in the data active = fluorescence inhibition mostly above about 23%, no sharp cut-off; inactive = mostly below about 17%
Rv3671c inh – inhibitors of M. tuberculosis serine protease Rv3671c; P9WHR9; inhibition, % at 5.96 µM; 0.048% of 320,000 active; in the data active = inhibition above about 38%;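 also: extracellular domain of Rv3671c used as enzyme; 0% = enzyme with DMSO and 100% = no enzyme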
Mtb UGM inh – Mtb UDP-galactopyranose mutase inhibition | purified UGM, fluorescence polarization probe displacement | AID 504406 | P9WIQ1 | inhibition, % at 10 µM | 0.06% of 320,000 active; in the data active = inhibition above about 10%, passing the limit was not always enough
Target sequence (P9WIQ1 whole entry, looked up): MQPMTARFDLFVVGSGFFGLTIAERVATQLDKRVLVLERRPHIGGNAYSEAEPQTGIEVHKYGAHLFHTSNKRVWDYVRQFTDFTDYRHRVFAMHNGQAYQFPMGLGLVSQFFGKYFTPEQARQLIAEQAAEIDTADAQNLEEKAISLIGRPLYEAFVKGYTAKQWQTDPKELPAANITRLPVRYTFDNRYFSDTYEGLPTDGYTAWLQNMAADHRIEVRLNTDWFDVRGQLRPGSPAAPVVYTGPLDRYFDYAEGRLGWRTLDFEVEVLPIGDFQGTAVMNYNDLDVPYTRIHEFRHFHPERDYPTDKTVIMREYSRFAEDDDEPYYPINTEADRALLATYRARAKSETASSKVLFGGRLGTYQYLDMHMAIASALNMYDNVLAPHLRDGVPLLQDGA
FadD28 binding – blocks FadD28 binding to the bisubstrate probe; fluorescence polarization; inhibition, % at 12.5 µM; 0.22% of 360,000 active; AID 588549; in the data active = inhibition above about 8.5%, passing the limit was not always enough
Starred values were filed as active, the others as inactive; x = no result shown.

SMILES	RecA splice inh	Mtb hypoxia rep	Rv3671c inh	Mtb UGM inh	FadD28 binding
COC(=O)C1CC1C(NC(=O)c1ccc[nH]1)c1ccccc1 (stereo not given)	x	15	x	x	x
Cc1ccsc1C=NNC(=O)CO	x	-14	x	x	x
Cc1ccccc1-n1c(=C(C#N)C(=O)Nc2ccccc2)sc(=Cc2ccco2)c1=O	x	1	x	x	x
O=c1oc(-c2ccccc2)cc(Cl)c1Cl	47*	13	-12	0	-1
COc1ccc(Nc2ccc(Nc3ccc(OC)cc3)nn2)cc1	-2	-5	-2	2	-1
Cc1nn(-c2ccccc2)c(Cl)c1C=NNC(=O)CCNc1n[nH]c(=O)[nH]c1=O	x	13	x	x	x
CCn1cc(C(=O)NC(C)C23CC4CC(CC(C4)C2)C3)cn1 (stereo not given)	0	x	-1	0	-1
CCOC(=O)c1sc(NC(=O)Nc2ccc(Cl)cc2)cc1C	8	x	-87	-2	25*
Cn1cc(C=NO)nc2c(=O)n(-c3ccccc3)c(=O)nc1-2	x	38*	x	x	x
CCN(CC)S(=O)(=O)c1ccc2c(c1)c(=O)c(C(=O)NCc1ccco1)cn2C	-2	-2	-3	12*	-3
CC1CCC2[C@@H](C)C(=O)OC3O[C@]4(C)CCC1C32OO4 (stereo not given in full)	-1	84*	8	-2	-5
Cc1cc(/C=C2\C(=O)NC(=O)N(Cc3ccccc3)C2=O)c(C)n1-c1ccc(Cl)c(C(=O)O)c1	0	-4	-7	6	16*
Cc1ccc2c(c1)NC(=O)[C@@]1(C)C(c3ccccc3)C3COc4ccccc4C3N1C2=O (stereo not given in full)	x	9	x	x	x
C#CCCc1cocc1C=[N+]([O-])c1ccc(C(=O)OCC)cc1	x	4	x	x	x
CCOC(=O)C1C2COc3cc(OC)ccc3C2N2C(=O)c3cc(F)ccc3NC(=O)[C@@]12C (stereo not given in full)	x	-3	x	x	x
CCc1[nH]nc2c1C(Cc1ccccc1)C(C#N)=C(N)O2 (stereo not given)	59*	9	3	1	-3
CSc1nc(-c2ccc(C)cc2)nc(C(Cl)Cl)n1	-2	78*	1	0	0
C[C@@H]1CN([C@H](C)CO)C(=O)c2cc(NC(=O)Nc3ccc(C(F)(F)F)cc3)ccc2O[C@H]1CN(C)S(=O)(=O)c1cccs1	x	x	-234	-1	21*
CS/C(=C\[N+](=O)[O-])Nc1ccc(Cl)cc1	42*	x	-7	0	1
C[C@@H]1CC=C[C@H]2[C@H]1C(=O)N(Cc1ccccc1)[C@H]2c1ccc(F)c(/C=C/c2ccccc2)c1	3	x	-15	0	-1
O=C(Cn1c(=O)oc2cc(S(=O)(=O)N3CCCC3)ccc21)Nc1cccc(C(F)(F)F)c1	1	11	-35	-1	11*
O=C(CNC(=O)c1cccc(Br)c1)NN=Cc1cc(Br)cc(Br)c1O	x	6	x	x	x
CCc1[nH]nc2c1C(c1cccc(OC(=O)N3CCOCC3)c1)C(C#N)=C(N)O2 (stereo not given)	69*	8	-3	4	-2
Cn1cnc([N+](=O)[O-])c1Sc1ccc(C(C)(C)C)cc1	31*	8	-3	3	0
O=C(/C=C/c1ccco1)c1ccc(NC(=O)C23CC4CC(CC(C4)C2)C3)cc1	34*	x	-56	4	-1
SMILES	RecA splice inh	Mtb hypoxia rep	Rv3671c inh	Mtb UGM inh	FadD28 binding
CN(C)c1ccc(C(=O)c2ccc(O)cc2O)cc1	7	x	-7	-2	-2
Cc1ccc(C=C2C(Cl)=C(Cl)C(Cl)=C2Cl)cc1	31*	15	4	-3	x
N=C1c2ccccc2CN1NC(=O)CC12CC3CC(CC(C3)C1)C2	-2	15	-10	5	22*
CC(C)(c1cc(Br)c(O)c(Br)c1)c1cc(Br)c(O)c(Br)c1	x	x	-7	3	20*
COc1ccc(CN(C)C(=O)CCl)cc1	x	x	x	x	-1
COc1ccc(CN2CCNC(=O)C2CC(=O)N(C)Cc2ccncn2)c(OC)c1 (stereo not given)	31*	2	0	-2	-1
COc1ccc(Nc2nc(N)nc(CCl)n2)cc1	3	25	-2	0	-1
O=C(NC(Cc1ccccc1)C(=O)O)c1ccc(C(F)(F)F)cc1 (stereo not given)	x	4	x	x	x
O=C(CCCN1C(=O)/C(=C\c2ccccc2)SC1=S)Nc1ccc(O)cc1	32*	9	2	1	-3
C[C@@H]1CN([C@H](C)CO)S(=O)(=O)c2ccc(-c3ccc(C#N)cc3)cc2O[C@H]1CN(C)C(=O)Nc1cc(F)ccc1F	x	x	x	x	-2
CCN1C(=O)C2C(c3ccc(-c4ccc(F)cc4)c(OC)c3)N[C@@](Cc3ccccc3)(C(=O)OC)C2C1=O (stereo not given in full)	x	-7	x	x	x
CCS(=O)(=O)C1=NN2C(=N)/C(=C\c3ccc(OC(=O)c4ccco4)c(Br)c3)C(=O)N=C2S1	11	x	-5	-6	x
O=C(O)CCCN1C(=O)/C(=C/C=C/c2ccco2)SC1=S	7	23	10	0	19*
COc1ccc(NC(=O)N(C)CC2Oc3c(NC(=O)c4nc5ccccc5s4)cccc3C(=O)N(C(C)CO)CC2C)cc1 (stereo not given)	x	-12	x	x	x
O=C(C=Cc1ccccc1)Nc1ccc(NC(=O)c2ccco2)cc1	x	0	x	x	x
CCCSc1nc2cc(OC)c(OC)cc2c(=N)n1CCCN1CCOCC1	11	-1	3	3	-2
NS(=O)(=O)c1ccc(-c2ccc(/C=C3\NC(=S)NC3=O)o2)cc1	-3	x	1	4	10*
O=[N+]([O-])c1cccc(/C=N/n2c(C3CCCCC3)n[nH]c2=S)c1	1	x	-2	2	18*
COc1ccc(C(=O)Nc2cccc(OC(=O)c3ccco3)c2)cc1	20	-2	-3	1	-3
CC(C)C1C(C#N)=C(N)Oc2n[nH]c(-c3ccccc3)c21 (stereo not given)	8	x	-8	0	-3
CN(Cc1ccc(Cl)s1)C(=O)CCl	43*	x	3	0	-4
COc1ccccc1C=NNc1cc(N(C)C)nc(N(C)C)n1	x	-19	x	x	x
C#CCOCCOCCOCCNc1nc(N2CCN(C(=O)CCCCCCCCCCNC(=O)C(CO)n3cc(CCCSC)nn3)CC2)nc(N2CCN(C(=O)CCCCCCCCCCNC(=O)C(CCCCN)n3cc(CCO)nn3)CC2)n1 (stereo not given)	x	6	x	x	x
O=C(Nc1ccccc1)c1nnsc1S(=O)c1ccc(Cl)cc1 (stereo not given)	35*	x	-8	2	-2
O=S(=O)(Nc1ccc(-c2csc(-c3ccccc3)n2)cc1)c1ccc(F)cc1	-3	x	-165	2	-2
CC(C)(C)C1C=C(C(=O)NC2CC2)OC(OCCCCO)C1 (stereo not given)	x	-4	x	x	x
CC1Oc2cc3c(-c4c(O)cc(O)c5c(O)c6c(cc45)OC(C)C(C)C6=O)c(O)cc(O)c3c(O)c2C(=O)C1C (stereo not given)	87*	x	40*	1	31*
Cc1cc2[nH]c3c(c[n+](C)c4ccccc34)c2cc1C	-12	64*	-1	-2	-5

From PubChem
